For eleven molecules, growth results are on record in PubChem BioAssay (NCI).

What all share (assay): NCI-60 one-dose screen, 48 h (100 = growth as untreated, 0 = no growth, -100 = all killed)
Holding throughout (conditions): 10 µM unless noted

Assay [1] has as its system NCI-H23 lung.
Assay [2] concerns NCI-H226 lung.
Assay [3] deals with HOP-62 NSCLC.
Assay [4] relates to NCI-H460 lung.
Assay [5] has as its system HOP-92 NSCLC.
In assay [6] the test system is A549/ATCC NSCLC.
Assay [7] has as its system 786-0 renal.
For assay [8], the system named is COLO 205 colon.
Assay [9] concerns DU-145 prostate.
The test system of assay [10] is MALME-3M melanoma.
For assay [11], the system named is MDA-MB-231 breast.
In assay [12] the test system is RXF 393 renal.
In assay [13] the test system is SF-268 CNS.
In assay [14] the test system is SF-295 CNS.
Assay [15] concerns SF-539 CNS.
Assay [16] relates to UACC-257 melanoma.
Assay [17] deals with M14 melanoma.
For assay [18], the system named is NCI-H522 lung.
The test system of assay [19] is K-562 leukemia.

The panel holds about 83,000 compounds, 20% with a hit somewhere; the sample as a whole holds those more often.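 A percent growth of 40 corresponds to 60% growth inhibition; 0 means no net growth; -100 means all cells died. Active threshold: below 10.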 Unmarked numbers belong to inactive results. The source made the active and inactive calls.

As to `N=C1C(c2nc3ccccc3s2)=C(O)CN1c1cc(Cl)cc(Cl)c1`, the growth is 88.6% in assay [1]; 102% in assay [2]; 62.2% in assay [3]; 67.5% in assay [4]; -15.8% (active) in [5]; 71.4% in assay [6]. In addition, the growth in [7] is 71.1%; in assay [8] it was 90.6%; in [9], 86.6%; in [10], 63.8%; in assay [11], 66.4%; in assay [12], 63.9%. The growth in assay [13] was 173%; in assay [14] it was 88.2%; in assay [15], 46.9%; in assay [16], 74.4%; in assay [17], 69%.
As to `O=C(N/N=C/c1ccc(Oc2ccccc2)cc1)c1cnn2c1NC(c1ccccc1)C2` (stereo unspecified), the growth in assay [1] was 61.2%; in [2], 89.2%; in assay [3], 33.6%; in assay [4], 1.16% (active); in assay [5], 74.2%; in assay [18], 51.3%. For the same molecule, the growth in assay [6] was 8.65% (active); in assay [7], 41%; in assay [8] it was 51.6%; in [9] it was 49.2%; in [19] it was 46.4%; in assay [10], 20.5%. For the same molecule, the growth was 72.8% in [11]; 71.5% in assay [12]; 64.5% in [13]; 18.6% in [14]; 37.5% in assay [15]; 59.8% in [16]. Moreover, the growth in assay [17] was 46.2%.
Regarding `O=C(/C=C/c1c(-c2ccc(Cl)cc2)nn(-c2ccccc2)c1C(F)(F)F)c1ccc(Cl)cc1`, the growth in assay [1] was 80.8%; in [2] it was 101%; in [3] it was 90.9%; in [4] it was 82.3%; in assay [5] it was 65.1%; in assay [18], 78.9%. The growth in [6] was 81.3%; in assay [7] it was 95.9%; in assay [9], 108%; in assay [10], 104%; in assay [11] it was 79.5%; in [12], 88.4%. Besides, the growth was 105% in [13]; 96.5% in assay [14]; 102% in [15]; 104% in assay [16]; 90.5% in assay [17].
In the case of `NS(=O)(=O)c1ccc(CCn2c(SCC(=O)c3ccc(Cl)cc3)nc3ccccc3c2=O)cc1`, the growth in assay [1] is 95.2%; in [2], 104%; in [3], 96.1%; in assay [4] it was 105%; in [5], 109%; in assay [18], 96.7%. The growth in assay [6] was 103%; in assay [7], 92.4%; in assay [8] it was 113%; in [9], 102%; in assay [10], 96.4%; in assay [11], 95.5%. Also, the growth in assay [12] is 111%; in [13] it was 100%; in [14], 103%; in assay [15], 94.2%; in assay [16] it was 111%; in assay [17] it was 104%.
As for `COc1cc(/C=N/NC(=O)c2cnn3c2NC(c2ccccc2)C3)ccc1Oc1ccccc1` (stereo unspecified), the growth is 43.8% in assay [1]; 54.1% in assay [2]; 22.3% in assay [3]; 7.15% (active) in assay [4]; 26.1% in assay [5]; 13.8% in assay [18]. The growth was 25.5% in assay [6]; 25.5% in [7]; 24.9% in assay [8]; 30.2% in assay [9]; 16.8% in [19]; 27.4% in assay [10]. The growth in assay [11] was 44.3%; in [12], 29.3%; in [13], 45.2%; in assay [14] it was 0.968% (active); in [15], 9.71% (active); in assay [16] it was 41.6%. For the same molecule, the growth in assay [17] was 18.2%.
As for `CC(=O)OC[C@]12CC[C@@H](C(=O)CBr)[C@@H]1[C@H]1CC[C@@H]3[C@@]4(C)CC[C@H](OC(C)=O)C(C)(C)[C@@H]4CC[C@@]3(C)[C@]1(C)CC2`, the growth in [1] is 95.4%; in assay [2], 100%; in [3], 103%; in assay [4], 105%; in assay [5], 96%; in [18], -63.9% (active). Further, the growth is 106% in [6]; 95.1% in assay [7]; 101% in assay [8]; 100% in [9]; 89.2% in assay [10]; 110% in assay [11]. Further, the growth in assay [12] was 99.7%; in [13], 89.9%; in assay [14], 106%; in [15], 91.7%; in assay [16] it was 108%; in [17], 87.2%.
As to `CCOC(=O)CSc1nc2ccccc2c(=O)n1Cc1ccc(S(N)(=O)=O)cc1`, the growth in assay [1] is 98%; in assay [2] it was 100%; in assay [3] it was 95.5%; in [4], 101%; in assay [5] it was 94.6%; in [18], 91.3%. Besides, the growth in assay [6] is 98%; in assay [7], 104%; in assay [8] it was 106%; in [9], 113%; in [19], 97.1%; in assay [10] it was 105%. For the same molecule, the growth in assay [11] was 101%; in assay [12] it was 98.4%; in assay [13] it was 99.2%; in [14], 99.4%; in [15], 97.7%; in [16], 101%. Further, in assay [17], the growth was 97%.
For `Cn1ccc2c1CC1CN(Cc3ccco3)C(=O)C1C2C(=O)O` (stereo unspecified), the growth in assay [1] is 94.3%; in assay [2], 103%; in [3], 96.8%; in [4], 102%; in assay [5], 99.4%; in [18] it was 92.3%. The growth in assay [6] is 98%; in assay [8], 117%; in assay [9], 89.2%; in assay [19], 97.4%; in [10] it was 98.5%; in [11], 97.1%. In addition, the growth in assay [12] is 111%; in assay [13], 92.6%; in assay [14], 100%; in [15] it was 96.3%; in assay [16], 97%; in assay [17], 103%.
For the molecule `O=C(CCN1CCCC1)Nc1ccc2c(NCc3ccccc3)c3ccccc3nc2c1`, the growth in assay [1] was -29.8% (active); in [2], -2.39% (active); in [3] it was -3.52% (active); in [4], -34.4% (active); in [5], -9.2% (active); in assay [18], -28.2% (active). For the same molecule, the growth in assay [6] was -19.7% (active); in assay [7], 5.35% (active); in assay [8], -41.6% (active); in assay [9] it was -25% (active); in [19] it was -14.3% (active); in [10] it was -18.5% (active). Further, the growth is -14.9% (active) in assay [11]; -16% (active) in assay [12]; -2.23% (active) in assay [13]; 15.5% in [14]; 5.91% (active) in [15]; 1.08% (active) in assay [16]. Besides, the growth in [17] was 7.61% (active).
As to `CC(C)N1C(=O)S/C(=C2/SC(=O)N(C(C)C)C2=O)C1=O`, the growth in [1] is 93.8%; in assay [2], 102%; in [3], 111%; in assay [4], 102%; in assay [5] it was 74.6%; in assay [18], 89.9%. For the same molecule, the growth in assay [6] was 101%; in [8], 112%; in assay [9], 91.8%; in assay [19], 94.4%; in assay [10] it was 90.4%; in assay [11] it was 76.2%. Besides, the growth is 99.2% in assay [12]; 94.8% in assay [13]; 101% in [14]; 86.4% in [15]; 99% in assay [16]; 93% in assay [17].
Consider `CCOC(=O)[C@@H](C)C[C@H](Cc1ccccc1)NC(=O)c1csc([C@@H](C[C@H](C(C)C)N(C)C(=O)[C@@H](NC(=O)[C@H]2C[C@H](O[Si](C)(C)C(C)(C)C)CCN2C)C(C)C)OC(C)=O)n1`, for which the growth in [1] is 17.6% [9.25 µM]; in [2] it was -39.2% [9.25 µM] (active); in assay [3], 0.247% [9.25 µM] (active); in assay [4], -23.9% [9.25 µM] (active); in assay [5] it was -9.53% [9.25 µM] (active); in assay [18], -46.7% [9.25 µM] (active). The growth in assay [6] is 7.91% [9.25 µM] (active); in assay [7], -5.36% [9.25 µM] (active); in assay [8], -72.6% [9.25 µM] (active); in assay [9] it was -21.4% [9.25 µM] (active); in assay [19], 3.46% [9.25 µM] (active); in assay [10], 18.1% [9.25 µM]. Moreover, the growth is -34.7% [9.25 µM] (active) in assay [11]; -10.3% [9.25 µM] (active) in [12]; 4.82% [9.25 µM] (active) in [13]; -15.6% [9.25 µM] (active) in assay [14]; -49.7% [9.25 µM] (active) in assay [15]; 21.3% [9.25 µM] in assay [16]. Moreover, the growth in assay [17] was -42.2% [9.25 µM] (active).
